Source: PubChem BioAssay (NCATS)
Inconclusive results are not listed. Where a call stands in place of a potency, no number is given. A number with no mark means an inactive call. Activity calls are given as the source filed them. Calls follow the shape of the dose curve; as a rule, active = well fitted cell-killing curve with a large enough effect; inconclusive = small, poorly fitted or top-dose-only effect, or effect the other way; inactive = flat fitted curve, though single readings scatter.

test system: OV90; experiment: Primary qHTS to identify gynecologic anti-cancer compounds using libraries of approved drugs and bioactive compounds (AID 1345084); conditions: Gynecologic cancer cell panel viability, ATPlite luminescence, 48 h; series mostly up to 57.5 µM; also: nearly all actives have a fitted effect of over 55% in size
Outline: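 Cells, 1,000 per well, plated 16 h, then exposed 48 h at 37 C to compounds. Viability by ATPlite luminescence after 15 min at room temperature.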
Potency is read from the fitted curve at half-maximal effect.

Structure (SMILES)	Potency	activity change, negative = cytotoxicity
Cc1ccc(NC(=O)c2ccc(CN3CC[C@H](N(C)C)C3)c(C(F)(F)F)c2)cc1Nc1nccc(-c2cncnc2)n1	5.01 µM (active)	
CCOC(=O)C(CCc1ccccc1)NC(C)C(=O)N1C(=O)N(C)CC1C(=O)O (stereo unspecified)	inactive	
C[C@H]1[C@H](O)O[C@@H]2O[C@@]3(C)CC[C@H]4[C@H](C)CC[C@@H]1[C@@]24OO3	inactive	
C1CCC[C@H]2CCCN3CC[C@@H](CCCCCC[C@@H]4CCCN5CC[C@@H](CC1)O[C@@H]45)O[C@@H]23		-15.5% [at 0.155 µM]
CCCCc1ccc(C(=O)Nc2cc(-c3ccc(Cl)cc3)nn2-c2ccc(Cl)cc2)cc1	inactive	
COc1ncc(Nc2ncc([C@H](C)N3CCN(S(C)(=O)=O)CC3)cc2-c2nc(C)nc(N)n2)cc1F	inactive	
CN1CCC(Nc2nc(Nc3ccc(Oc4ccccc4)cc3)c3c(=O)[nH]cc(Br)c3n2)CC1	inactive	
CC(=O)O[C@H]1C(=O)[C@@]2(C)[C@H]([C@H](OC(=O)c3ccccc3)[C@]3(O)C[C@H](OC(=O)[C@H](O)[C@@H](NC(=O)c4ccccc4)c4ccccc4)C(C)=C1C3(C)C)[C@]1(OC(C)=O)CO[C@@H]1C[C@@H]2O		-15.2% [at 11.6 µM]
C=C(C(=O)O)C1CC2=C(C)CCCC2(C)C[C@@H]1O (stereo partly specified)	inactive	
C=C(C)C(=O)O[C@H]1CC2=CC(C/C(C)=C\[C@H]3OC(=O)C(=C)[C@H]13)OC2=O (stereo partly specified)	inactive	
C[C@@H]1CCC2C(C)(C)[C@H](O)CC[C@]2(C)[C@@]12Cc1c(O)cc3c(c1O2)CN([C@@H](CCC(=O)O)C(=O)O)C3=O (stereo partly specified)	inactive	
